# CHT PAM: allosterically activates the human high affinity choline transporter; CHT-expressing cells, membrane potential dye, choline EC20; stronger effect = higher value; LV-AA mutant CHT in HEK293 cells; AID 488977; actives 0.49% (n = 310,000); B-score at 10 µM;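 active = initial fluorescence not abnormally high and integrated response B-score, plate-corrected, over 3 SD above library mean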
# Target sequence (Q9GZV3 whole entry, looked up): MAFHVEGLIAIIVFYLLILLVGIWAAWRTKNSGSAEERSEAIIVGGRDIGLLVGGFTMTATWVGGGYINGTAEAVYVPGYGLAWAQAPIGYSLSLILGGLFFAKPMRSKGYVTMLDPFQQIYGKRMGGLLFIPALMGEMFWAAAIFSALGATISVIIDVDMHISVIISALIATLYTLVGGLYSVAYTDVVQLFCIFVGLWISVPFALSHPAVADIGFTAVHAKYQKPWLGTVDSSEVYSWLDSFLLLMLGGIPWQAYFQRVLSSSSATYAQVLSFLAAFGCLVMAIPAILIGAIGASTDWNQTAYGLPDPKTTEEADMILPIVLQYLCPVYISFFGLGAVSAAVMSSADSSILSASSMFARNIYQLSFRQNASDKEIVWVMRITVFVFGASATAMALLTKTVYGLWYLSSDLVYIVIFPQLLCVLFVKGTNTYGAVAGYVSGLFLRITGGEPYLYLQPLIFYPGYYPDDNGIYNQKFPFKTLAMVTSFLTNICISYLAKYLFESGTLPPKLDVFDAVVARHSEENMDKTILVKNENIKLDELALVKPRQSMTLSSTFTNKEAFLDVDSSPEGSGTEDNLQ
# CHT inh: human CHT choline transport inhibition. CHT-expressing cells, membrane potential dye, choline response; stronger effect = lower value. B-score at 10 µM. actives 0.86% (n = 310,000). AID 488975;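 active = B-score over 3 SD under the library average, and starting fluorescence ratio not unusually high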;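 also: choline stimulus applied at its EC90 after an EC20 pre-addition; B-score computed on integrated fluorescence ratio after choline addition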
# IDE act: IDE (human) activation, cell-based | HEK cells, FAbeta-B cleavage, fluorescence polarization; 0% vehicle, 100% cell-free pure enzyme wells | activation, % at 5.96 µM | actives 0.073% (n = 340,000);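 active = activation above the mean of all tested compounds plus 3 SD, set per screening campaign, cut at about 17% in these data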
# ANO1 block: mouse TMEM16A channel inhibition, primary screen; Q8BHY3; HEK293 TMEM16A/YFP iodide influx fluorescence, ionomycin; normalized B-score (activity score, 25-100; higher = stronger inhibition) at 10 µM; actives 1.2% (n = 310,000);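 active = ratio plate-corrected score three or more library SD toward inhibition, starting fluorescence score within five deviations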;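 also: score derived from kinetic fluorescence span divided by baseline fluorescence per well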
# ANO1 activ: activators or potentiators of mouse TMEM16A chloride channel. Q8BHY3. HEK293 TMEM16A/YFP-H148Q/I152L, iodide quench fluorescence; stronger effect = lower value. B-score at 10 µM. actives 0.3% (n = 340,000). AID 623877;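 active = fluorescence-ratio B-score plate-corrected deviation score at least 3 library SD below zero, with starting fluorescence score within 5 deviations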;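 also: channel opened by trigger with iodide after compound preincubation; score built on the fluorescence ratio of max minus min over baseline; more negative score means more quench and so TMEM16A activation or potentiation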
# IDE cell inh: inhibitors of human insulin-degrading enzyme in cells. P14735. HEK cells, FAbetaB cleavage, fluorescence polarization. inhibition, % at 5.59 µM. actives 0.41% (n = 320,000). AID 434962;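 active = percent inhibition above the average of all tested compounds plus 3 SD, set per screening campaign, cut at about 16% in these data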;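 also: IDE supplied by intact live HEK cells; FP after avidin binding of uncleaved biotin substrate so inhibition keeps polarization high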
# CHT activ conf: confirmation of human choline transporter (CHT) activators; shares compounds with CHT PAM; CHT-expressing cells, membrane potential dye fluorescence (FDSS); % of choline EC20–EC90 response window; HEK293 expressing CHT LV-AA mutant; choline added at its EC20; activation, % at 10 µM; actives 91% (n = 2,500); AID 504833;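 active = primary screen active, with duplicate mean activation above negative control mean plus 3 SD, cut at about 11% in these data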
# HEK293 MP dye: counter-screen for CHT activators: effect in parental HEK293 cells; ratio readout change at 10 µM, hits read low; shares compounds with CHT PAM; membrane potential dye fluorescence (FDSS); measured after EC20 choline addition; AID 623908; actives 62% (n = 2,500);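 active = duplicate-averaged ratio beyond 3 SD from buffer wells, up or down, though filed actives are nearly all decreases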
# A number is an active result; – = inactive; · = not tested or not shown. A selection: hits, their analogues and other compounds. The true share with any hit is near 2.7%.
SMILES,CHT PAM,CHT inh,IDE act,ANO1 block,ANO1 activ,IDE cell inh,CHT activ conf,HEK293 MP dye
CC1CCCCN1CCCNC(=O)CN1C(=O)CSc2ccc(S(=O)(=O)N3CCOCC3)cc21 (centres undefined),–,–,–,–,–,–,·,·
NNC(=O)c1ccc(-c2cccc([N+](=O)[O-])c2)o1,–,–,–,–,–,–,15,-23
Cc1ccc(C)c(C(=O)CCC(=O)NNC(=O)c2cccs2)c1,·,·,–,·,–,–,·,·
CC/C(=C\c1ccc(N(C)C)cc1)c1ccncc1,·,·,–,·,–,·,·,·
Cc1ccc(C(C(=O)NC2CCCC2)N(Cc2ccco2)C(=O)CCC(=O)Nc2cc(C)on2)cc1 (centres undefined),6.4,–,–,–,–,–,–,–
CC(=O)c1sc(NC(=O)CCN2C(=O)c3ccccc3C2=O)nc1C,–,–,–,–,–,–,·,·
CC[n+]1c(C)sc2c(C)cc(C)cc21,7.83,–,–,–,–,–,62.2,-59.7
O=C(O)CSCC(=O)NCc1c(Cl)cccc1Oc1ccccc1,–,–,–,–,–,–,·,·
CCOC(=O)c1c(NC(=O)Cc2ccccc2)sc2c1CCN(CC)C2,–,–,–,–,–,–,34,-35
Cc1c(C)c2cccnc2c2ncccc12,·,·,–,·,–,–,·,·
Cc1ccc(NC2CCCCC2NS(=O)(=O)c2ccc(Cl)cc2)cc1 (centres undefined),–,–,–,–,–,–,·,·
CCN(CC)C1=CC(=[N+]2CCCC2)CC(C)(C)C1,–,–,–,–,–,–,46,–
CCCCOC(=O)N1CCOCCOCCOCC1,–,–,–,–,–,–,16.8,–
O=C(/C=C/c1cccc([N+](=O)[O-])c1)NCc1ccccc1,–,–,–,–,–,–,·,·
Cc1ccccc1NC(=O)NC1CCCc2ccccc21 (centres undefined),–,–,–,–,–,–,·,·
CC[n+]1ccc(C)c2cc(P(=O)(c3ccccc3)c3ccccc3)ccc21,7.8,–,–,–,–,–,58,-42
Cc1nc2c(C)[n+](CC(=O)c3ccccc3)ccc2n1C,–,–,·,–,–,–,44,-38
N=c1c2c(n(Cc3cccc(Cl)c3)c3c1CCC3)CCCC2,8.8,–,–,–,–,–,66.3,-40.7
COc1cc(Nc2ccc(S(=O)(=O)N3CCN(C)CC3)cc2[N+](=O)[O-])cc(OC)c1,–,–,–,–,–,–,–,-21.1
Cc1cc(N2CCN(C(=O)Nc3ccccc3C#N)CC2)c2ccccc2n1,–,–,–,–,–,·,56,-82
C(=N\n1cnnc1)/c1ccc2ncccc2c1,8,–,–,–,–,–,67,-80
NCCCC[C@H]1CN=C(N)N1CCCCC1CCCCC1,11,–,–,–,–,–,47,-51
C[n+]1c2n(c3ccccc31)N=C(c1ccc(Cl)cc1)CS2,–,–,–,–,–,–,·,·
Cn1cnnc1SCC(=O)NCCC(c1ccccc1)c1ccccc1,–,–,–,–,–,–,·,·
CC1CCCC(C)N1CCOc1cc(N)ccc1C#N (centres undefined),·,·,–,·,–,·,·,·
CN(C(=O)c1ccc(NC(=O)Cc2ccc(NC(=O)C3CCCN(C(=O)C4CCC4)C3)cc2)cc1)C1CCCC1 (centres undefined),·,·,–,·,·,·,·,·
CCn1c2c(c(=N)c3c1CCC3)CCCC2,9.28,–,·,–,–,–,67.6,-65.4
CCN(C(=O)COC(=O)CNS(=O)(=O)c1ccc(SC)c([N+](=O)[O-])c1)C1CCCCC1,–,–,–,–,–,–,·,·

# Compound activity as filed in PubChem.
